# Source: PubChem BioAssay (Tox21)
# Results filed as inconclusive are left out. Entries that show only a call come without a potency. The source made the active and inactive calls. The call rests on the fitted dose curve; in most records, active means well fitted activation curve with a large enough effect in the repeat runs; inconclusive means weak or mixed curves; inactive means flat fitted curve, though single readings scatter.
# Assay: A CellTox Green Cytotoxicity Assay to monitor cytotoxicity in HEK293 cells - 32 hour (AID 1224881); further: nearly all actives have a fitted effect of over 40% in size
# Details: CellTox Green fluorescence; series mostly up to 76.8 µM
# Text: National Center for Advancing Translational Sciences [NCATS]
# NIH Chemical Genomics Center [NCGC]
# U.S. Environmental Protection Agency [EPA]
# National Institutes of Environmental Health Sciences [NIEHS]
# National Toxicology Program [NTP]
# Cell-based models are critical for drug discovery. Determining the natural cytotoxic effects resulting from test compounds is an essential research activity. A CellTox Green Cytotoxicity Assay to monitor cytotoxicity in real time of continues cell culture during 40 hours of the compound treatment was used to screen Tox21 10K library compounds in Hek293 cells. CellTox Green Cytotoxicity Assay is a nonlytic, homogeneous, biofluorescent method to measure cytotoxicity in cell culture after experimental manipulation. The assay system uses a proprietary asymmetric cyanine dye that is excluded from viable cells but preferentially stains the dead cell's DNA. […] Viable cells produce no appreciable increases in fluorescence. Therefore, the fluorescence signal produced by the binding interaction with dead cell DNA is proportional to cytotoxicity.
# The mixture of Hek293 cell suspension and reagents were dispensed at 600cells/6 ul/well in 1536-well tissue culture treated black solid bottom plates using a Multidrop dispenser. After the assay plates were incubated at a 37 C/5% CO2 incubator for 5 hours, 23 nL of compounds dissolved in DMSO, positive and negative controls was transferred to the assay plate by a pintool work station. The plates were incubated at 37 C for 40 hours. The fluorescence intensity were measured at 0h, 8h, 16h, 24h, 32h and 40h time points using ViewLux plate reader during compound treatment.
# Potency means the concentration at half of the fitted maximal effect.
row,SMILES,Potency
1,CCc1cc(C)cc(CC)c1-c1c(OC(=O)C(C)(C)C)n2n(c1=O)CCOCC2,inactive
2,N#CCc1ccc(Cl)cc1,inactive
3,Fc1cccc(Cl)c1CCl,inactive
4,CN(CCCC(=O)c1cccnc1)N=O,inactive
5,CC(C)OC(=S)S,inactive
6,CCCOCC(=Nc1ccc(Cl)cc1C(F)(F)F)n1ccnc1,48.9 µM (active)
7,CCCCOCN(C(=O)CCl)c1c(CC)cccc1CC,inactive
8,C[C@]12CC[C@H](O)C[C@H]1CC[C@@H]1[C@@H]2C[C@@H](O)[C@]2(C)[C@@H](C3=CC(=O)OC3)CC[C@]12O,inactive
9,O=c1oc2ccccc2c(O)c1Cc1c(O)c2ccccc2oc1=O,inactive
10,CCCCOP(=O)(CCCC)OCCCC,inactive
11,CCCCCCCCc1ccc(O)cc1,17.5 µM (active)
12,CC(C)OC(=O)C(O)(c1ccc(Cl)cc1)c1ccc(Cl)cc1,54.9 µM (active)
13,CC(C)CBr,inactive
14,FC(Cl)(Cl)Cl,inactive
15,c1ccc2cc3c(cc2c1)-c1cccc2cccc-3c12,inactive
16,C[C@H]1O[C@@H](O[C@H]2[C@@H](O)C[C@H](O[C@H]3[C@@H](O)C[C@H](O[C@H]4CC[C@@]5(C)[C@H](CC[C@@H]6[C@@H]5CC[C@]5(C)[C@@H](C7=CC(=O)OC7)CC[C@]65O)C4)O[C@@H]3C)O[C@@H]2C)C[C@H](O)[C@@H]1O,inactive
17,CCOc1cc(C(C)(C)C)ccc1C1COC(c2c(F)cccc2F)=N1 (stereo not given),inactive
18,N#C/C=C/C#N,inactive
19,COC12CC[C@@]3(C[C@@H]1C(C)(O)C(C)(C)C)[C@H]1Cc4ccc(O)c5c4[C@@]3(CCN1CC1CC1)[C@H]2O5 (stereo not given in full),38.6 µM (active)
20,CC(C)[C@H](C(=O)O[C@H](C#N)c1cccc(Oc2ccccc2)c1)c1ccc(Cl)cc1,inactive

row,SMILES,Potency
1,CCOP(=O)(NC(C)C)Oc1ccc(SC)c(C)c1 (stereo not given),inactive
2,N#CCCC(Br)(C#N)CBr (stereo not given),54.9 µM (active)
3,Oc1c(Br)c(Br)c(Br)c(Br)c1Br,inactive
4,CC(C)[C@H](C(=O)OC(C#N)c1cccc(Oc2ccccc2)c1)c1ccc(OC(F)F)cc1 (stereo not given in full),inactive
5,COC(=O)N(C(=O)N1COC2(C(=O)OC)Cc3cc(Cl)ccc3C2=N1)c1ccc(OC(F)(F)F)cc1 (stereo not given),inactive
6,CCOCCOC(C)=O,inactive
7,CC(=O)c1ccc(-c2ccccc2)cc1,inactive
8,Cn1cc(C2=C(c3cn(C4CCN(Cc5ccccn5)CC4)c4ccccc34)C(=O)NC2=O)c2ccccc21,inactive
9,Nc1ccccc1C(=O)OC/C=C/c1ccccc1,inactive
10,O=[N+]([O-])O.O=[N+]([O-])O.[Cd],38.9 µM (active)
11,CC(=O)Nc1ccc2c(c1)Cc1ccccc1-2,inactive
12,COP(=O)(OC)SCn1c(=O)oc2cc(Cl)cnc21,inactive
13,BrCC(Br)c1ccccc1 (stereo not given),inactive
14,CC(Cc1ccc(C(C)(C)C)cc1)CN1C[C@@H](C)O[C@@H](C)C1 (stereo not given in full),49 µM (active)
15,C[CH2][Hg][N]1C(=O)C2C(C1=O)C1(Cl)C(Cl)=C(Cl)C2(Cl)C1(Cl)Cl (stereo not given),4.65 µM (active)
16,N#CCCO,inactive
17,O=C(Nc1ccc2[nH]ccc2c1)c1cc2cc(F)ccc2n1Cc1cccc(F)c1,inactive
18,O=c1c(C2CC(c3ccc(-c4ccc(Br)cc4)cc3)Cc3ccccc32)c(O)sc2ccccc12 (stereo not given),inactive
19,S=C(SSC(=S)N1CCCCC1)N1CCCCC1,0.107 µM (active)
20,O=C(CBr)c1ccc(O)cc1,inactive
